The source of these data is PubChem BioAssay (Tox21).

Records with an inconclusive call do not appear. Values without a mark were called inactive. Calls of active or inactive are those of the source. Unless noted, calls follow the shape of the dose curve; as a rule, active = well fitted curve in the direction sought with a large enough effect in the repeat runs; inconclusive = weak or mixed curves; inactive = no such curve, though single readings can be large; an effect the other way counts as inactive or inconclusive.

Assay [1] in a line: qHTS assay to identify aromatase inhibitors - cell viability counter screen (AID 743084).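 Also: cells stimulated with testosterone during compound exposure; nearly all actives have a fitted effect of over 55% in size.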
Assay [2] has as its target Aryl hydrocarbon receptor (Homo sapiens) (UniProt P35869). Nature of the assay: qHTS assay to identify small molecule that activate the aryl hydrocarbon receptor (AhR) signaling pathway (AID 743085). Also: nearly all actives have a fitted effect of over 15% in size. Also: potency is read from the fitted curve at half-maximal effect.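 As to activation: HG2L7.5c1 human HepG2 liver cells with stably integrated DRE-driven firefly reporter; series mostly up to about 70 µM.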 In outline:
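Reporter assay in engineered HepG2 line HG2L7.5c1, whose plasmid carries twenty dioxin responsive elements upstream of firefly luciferase. Treatment lasted 24 h at 37C; ONE-Glo luminescence gauged induction.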

Assay [3] is described as follows: qHTS assay to identify small molecule that activate the aryl hydrocarbon receptor (AhR) signaling pathway - cell viability counter screen (AID 743086).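 Also: HepG2 liver cells carrying the AhR DRE luciferase reporter; series mostly up to about 70 µM; nearly all actives have a fitted effect of over 45% in size.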 The method in brief:
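HepG2-AhR-luc (HG2L7.5c1) cells, 4000/well, were preincubated 5 h at 37C, exposed to compound in qHTS format for 24 hr at 37C, then given CellTiter-Fluor for 30 min; viability was read as fluorescence in the reporter wells.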
(In general: Quantitative high-throughput screening tests each substance at several concentrations.)

In assay [4] the target is Peroxisome proliferator-activated receptor gamma (Homo sapiens) (UniProt P37231). Nature of the assay: qHTS assay to identify small molecule agonists of the peroxisome proliferator-activated receptor gamma (PPARg) signaling pathway (AID 743094; active = well fitted activation curve with a large enough effect in the signal ratio in the repeat runs, not every such curve was filed as active; the % refers to the signal ratio). The method in brief: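 Following 5 h plating at 37C, PPARg-bla HEK293H cells receive compound or DMSO for 17 h; fluorescence intensity is recorded after LiveBLAzer B/G loading for 1 h at room temperature.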

The target is the same in assay [5]. Nature of the assay: qHTS assay to identify small molecule antagonists of the peroxisome proliferator-activated receptor gamma (PPARg) signaling pathway (AID 743191; calls by dose curve; also: series mostly up to about 63 µM; nearly all actives have a fitted effect of over 30% in size). In outline:
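GeneBLAzer PPARg UAS-bla HEK293H cells carrying a UAS-driven beta-lactamase reporter were plated at 3000 cells/well, preincubated 5 h at 37C, then given compound for 17 h at 37C; LiveBLAzer B/G FRET substrate was read after 1 h at room temperature.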

Assay [6] is described as follows: qHTS assay to identify small molecule antagonists of the peroxisome proliferator-activated receptor gamma (PPARg) signaling pathway - cell viability counter screen (AID 743194). Also: nearly all actives have a fitted effect of over 55% in size. The settings on record: Potency: co-treated with 50 nM rosiglitazone. The method in brief: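 PPARg-UAS-bla HEK293H cells were plated, rested 5 h at 37 C, then treated with compounds plus rosiglitazone (50 nM final) for 17 h at 37 C; viability was then read by CellTiter-Glo luminescence after 30 min at room temperature.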

Assay [7] in a line: qHTS assay for small molecule agonists of the antioxidant response element (ARE) signaling pathway - cell viability counter screen (AID 743203; calls by dose curve; also: nearly all actives have a fitted effect of over 55% in size). The method in brief:
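Compounds in DMSO were pinned onto ARE-bla HepG2 cells plated 5 hrs earlier at 2,000 cells/well. Sixteen hours later at 37C/5% CO2, CellTiter-Glo was added and luminescence measured after 30 min at room temperature.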

Assay [8] in a line: qHTS assay for small molecule activators of the heat shock response signaling pathway - cell viability counter screen (AID 743209). Also: nearly all actives have a fitted effect of over 50% in size. The method in brief:
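Counter screen for cytotoxicity in HeLa HSE-bla reporter cells. Treatment was 5 h at 37 C; viability was detected by luminescent ATP assay (CellTiter-Glo) in the same wells as the beta-lactamase read.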

Assay [9] is described as follows: qHTS assay for small molecule activators of the heat shock response signaling pathway (AID 743210; active = well fitted activation curve with a large enough effect in the signal ratio in the repeat runs, with a control signal flat, not every such curve was filed as active; the % refers to the signal ratio; also: series mostly up to about 63 µM). In outline:
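HSE-bla HeLa cells (beta-lactamase reporter under heat shock response elements) were exposed to compounds for 5 h at 37 C, then loaded with LiveBLAzer B/G FRET substrate for 2.5 h at room temperature before fluorescence reading.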

The target of assay [10] is Peroxisome proliferator-activated receptor delta (Homo sapiens) (UniProt Q03181). The assay can be described thus: qHTS assay to identify small molecule agonists of the peroxisome proliferator-activated receptor delta (PPARd) signaling pathway (AID 743212; calls by dose curve). In outline: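 GeneBLAzer PPARd UAS-bla HEK293H cells (beta-lactamase reporter under UAS control), plated and rested 5 h at 37 C, then exposed to compounds in DMSO at 37 C; LiveBLAzer B/G FRET substrate added, 2 h room temperature, fluorescence read.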

Assay [11] can be described thus: qHTS assay to identify small molecule antagonists of the peroxisome proliferator-activated receptor delta (PPARd) signaling pathway - cell viability counter screen (AID 743213). Also: nearly all actives have a fitted effect of over 50% in size. In outline: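 PPARd-bla HEK293H cells (3000/well) got compound plus 300 nM L165041 agonist for 17 h at 37 C. Viability in the same wells came from CellTiter-Glo luminescence after 30 min at room temperature.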

The target of assay [12] is Peroxisome proliferator-activated receptor delta (Homo sapiens) (UniProt Q03181). The assay can be described thus: qHTS assay to identify small molecule antagonists of the peroxisome proliferator-activated receptor delta (PPARd) signaling pathway (AID 743215; active = well fitted inhibition curve with a large enough effect in the signal ratio in the repeat runs, not every such curve was filed as active; the % refers to the signal ratio;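 also: cells stimulated with agonist L165041 at 300 nM final during compound exposure; series mostly up to about 62 µM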). In outline:
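With L165041 present at 300 nM final, compounds were incubated 17 h at 37 C on PPARd UAS-bla HEK293H cells. A FRET-based beta-lactamase substrate was then applied for 2 h at room temperature and fluorescence intensity recorded.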

The nature of assay [13]: qHTS assay to identify small molecule agonists of the farnesoid-X-receptor (FXR) signaling pathway - cell viability counter screen (AID 743218). Also: nearly all actives have a fitted effect of over 45% in size. The method in brief: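 After 16 h at 37 C with test compounds, FXR-bla HEK 293T cells were given LiveBLAzer B/G substrate for 2 h at RT and then CellTiter-Glo; luminescence was taken after 30 min.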
Assay [14] in a line: qHTS assay to identify small molecule antagonists of the farnesoid-X-receptor (FXR) signaling pathway - cell viability counter screen (AID 743221; active = well fitted cell-killing curve with a large enough effect in the repeat runs, not every such curve was filed as active; also: nearly all actives have a fitted effect of over 50% in size). In outline: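 CellTiter-Glo, 30 min RT, luminescence; same wells as the LiveBLAzer FRET read. Cells: FXR-UAS-bla HEK 293T. Treatment: compound with chenodeoxycholic acid 50 uM final, 16 h at 37 C.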
The target of assay [15] is Vitamin D3 receptor (Homo sapiens) (UniProt P11473). The assay can be described thus: qHTS assay to identify small molecule agonists of the vitamin D receptor (VDR) signaling pathway (AID 743222; calls by dose curve). In outline: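 VDR-bla cells were seeded, left 4 h, treated with compounds in DMSO for 16 h, incubated 2 h at RT with B/G FRET substrate, and read for fluorescence.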
For assay [16] the target is unchanged. The assay can be described thus: qHTS assay to identify small molecule antagonists of the vitamin D receptor (VDR) signaling pathway (AID 743223; active = well fitted inhibition curve with a large enough effect in the signal ratio in the repeat runs, not every such curve was filed as active; the % refers to the signal ratio). The method in brief: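 After VDR-bla cells are plated and left 4 h at 37C, DMSO-dissolved compounds and 3 nM (final) calcitriol agonist are added. Incubation continues 16 h at 37C; FRET beta-lactamase substrate then develops 2 h at room temperature.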

A short description of assay [17]: qHTS assay for small molecule agonists of the antioxidant response element (ARE) signaling pathway (AID 743202; active = well fitted activation curve with a large enough effect in the signal ratio in the repeat runs, not every such curve was filed as active; the % refers to the signal ratio). In outline:
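Read-out: LiveBLAzer B/G FRET substrate fluorescence after 2 h at room temperature, following 16 h compound treatment at 37 C of HepG2 cells carrying an ARE-driven beta-lactamase reporter.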

Assay [18] is described as follows: qHTS assay to identify small molecule agonists of the peroxisome proliferator-activated receptor delta (PPARd) signaling pathway - cell viability counter screen (AID 743211). Also: nearly all actives have a fitted effect of over 55% in size. The method in brief: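 Multiplexed format: after the 2 h room-temperature LiveBLAzer B/G FRET step, CellTiter-Glo was added to the same wells. Luminescence after 30 min gave cell viability; compound exposure was 17 h at 37C.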

The target in assay [19] is Bile acid receptor (Homo sapiens) (UniProt Q96RI1). The assay can be described thus: qHTS assay to identify small molecule antagonists of the farnesoid-X-receptor (FXR) signaling pathway (AID 743217; active = well fitted inhibition curve with a large enough effect in the signal ratio in the repeat runs, not every such curve was filed as active; the % refers to the signal ratio). In outline: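 In this cell-based antagonist screen, inhibition of CDCA-driven (50 uM final) UAS-beta-lactamase expression in HEK 293T cells was measured by FRET fluorescence following 16 h compound exposure at 37 °C.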

Assay [20] shares this target. Nature of the assay: qHTS assay to identify small molecule agonists of the farnesoid-X-receptor (FXR) signaling pathway (AID 743220; active = well fitted activation curve with a large enough effect in the signal ratio in the repeat runs, not every such curve was filed as active; the % refers to the signal ratio). The method in brief:
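Beta-lactamase reporter under UAS control in GeneBLAzer FXR HEK 293T cells (5000/well) measured with LiveBLAzer FRET substrate after 2 h at room temperature. Compound exposure lasted 16 h at 37C.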

Sequence of Vitamin D3 receptor (Homo sapiens) (P11473 whole entry, looked up): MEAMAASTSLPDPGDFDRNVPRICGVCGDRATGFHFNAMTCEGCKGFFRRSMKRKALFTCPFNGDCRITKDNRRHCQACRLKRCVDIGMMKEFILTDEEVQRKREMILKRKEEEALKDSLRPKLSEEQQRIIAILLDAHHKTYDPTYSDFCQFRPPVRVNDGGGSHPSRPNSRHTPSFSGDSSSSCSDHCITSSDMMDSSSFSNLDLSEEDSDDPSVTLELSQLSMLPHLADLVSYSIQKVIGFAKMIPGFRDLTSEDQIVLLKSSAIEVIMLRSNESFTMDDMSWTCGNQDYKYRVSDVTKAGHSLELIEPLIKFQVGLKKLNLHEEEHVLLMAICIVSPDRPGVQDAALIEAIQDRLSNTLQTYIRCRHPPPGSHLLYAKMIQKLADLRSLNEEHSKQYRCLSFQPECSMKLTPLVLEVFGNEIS
Sequence of Aryl hydrocarbon receptor (Homo sapiens) (P35869 whole entry, looked up): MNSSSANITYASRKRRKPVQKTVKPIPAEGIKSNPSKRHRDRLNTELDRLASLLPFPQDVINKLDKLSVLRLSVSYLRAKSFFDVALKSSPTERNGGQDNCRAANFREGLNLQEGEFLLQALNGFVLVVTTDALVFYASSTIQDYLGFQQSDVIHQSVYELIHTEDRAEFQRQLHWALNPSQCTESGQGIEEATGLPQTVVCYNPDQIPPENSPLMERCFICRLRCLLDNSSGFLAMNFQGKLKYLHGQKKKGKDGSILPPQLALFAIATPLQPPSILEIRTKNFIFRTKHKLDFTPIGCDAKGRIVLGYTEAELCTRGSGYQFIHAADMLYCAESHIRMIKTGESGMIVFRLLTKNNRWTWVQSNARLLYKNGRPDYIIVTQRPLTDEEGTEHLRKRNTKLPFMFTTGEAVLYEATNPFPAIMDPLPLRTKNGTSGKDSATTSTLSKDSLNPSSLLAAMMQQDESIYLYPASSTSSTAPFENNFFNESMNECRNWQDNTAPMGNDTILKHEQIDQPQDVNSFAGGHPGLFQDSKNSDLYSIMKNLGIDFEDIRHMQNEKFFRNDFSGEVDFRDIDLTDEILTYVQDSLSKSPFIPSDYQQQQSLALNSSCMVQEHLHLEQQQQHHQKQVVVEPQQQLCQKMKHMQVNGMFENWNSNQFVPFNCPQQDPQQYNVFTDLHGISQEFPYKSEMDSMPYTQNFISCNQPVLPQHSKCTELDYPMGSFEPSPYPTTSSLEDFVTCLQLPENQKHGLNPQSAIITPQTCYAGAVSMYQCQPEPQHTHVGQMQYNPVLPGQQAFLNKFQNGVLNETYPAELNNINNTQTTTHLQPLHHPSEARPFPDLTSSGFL
Sequence of Peroxisome proliferator-activated receptor delta (Homo sapiens) (Q03181 whole entry, looked up): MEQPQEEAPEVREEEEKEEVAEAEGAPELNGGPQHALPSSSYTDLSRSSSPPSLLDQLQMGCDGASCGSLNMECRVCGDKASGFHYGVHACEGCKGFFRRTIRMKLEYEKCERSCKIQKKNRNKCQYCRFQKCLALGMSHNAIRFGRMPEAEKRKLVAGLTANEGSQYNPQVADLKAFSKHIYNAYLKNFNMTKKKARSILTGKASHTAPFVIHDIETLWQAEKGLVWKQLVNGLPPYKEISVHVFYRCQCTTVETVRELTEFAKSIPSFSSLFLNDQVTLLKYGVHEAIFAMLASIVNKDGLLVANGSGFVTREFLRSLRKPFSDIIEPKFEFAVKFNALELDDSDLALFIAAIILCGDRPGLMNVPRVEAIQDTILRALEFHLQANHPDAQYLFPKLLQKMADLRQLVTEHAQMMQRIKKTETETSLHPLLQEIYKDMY
Sequence of Bile acid receptor (Homo sapiens) (Q96RI1 whole entry, looked up): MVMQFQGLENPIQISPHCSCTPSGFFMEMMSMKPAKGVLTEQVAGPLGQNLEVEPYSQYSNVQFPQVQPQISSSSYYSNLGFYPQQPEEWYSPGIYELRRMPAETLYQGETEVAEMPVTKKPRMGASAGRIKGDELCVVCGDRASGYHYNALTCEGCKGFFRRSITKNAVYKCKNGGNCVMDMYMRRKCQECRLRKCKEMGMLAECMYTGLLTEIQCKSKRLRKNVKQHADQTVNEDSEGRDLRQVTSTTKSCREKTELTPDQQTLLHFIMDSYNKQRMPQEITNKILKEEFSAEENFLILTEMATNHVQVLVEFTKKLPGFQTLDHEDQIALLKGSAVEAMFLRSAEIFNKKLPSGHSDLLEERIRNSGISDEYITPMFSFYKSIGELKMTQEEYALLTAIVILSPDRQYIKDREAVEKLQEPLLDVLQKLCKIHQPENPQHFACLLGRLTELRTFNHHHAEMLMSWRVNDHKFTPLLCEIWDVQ
Sequence of Peroxisome proliferator-activated receptor gamma (Homo sapiens) (P37231 whole entry, looked up): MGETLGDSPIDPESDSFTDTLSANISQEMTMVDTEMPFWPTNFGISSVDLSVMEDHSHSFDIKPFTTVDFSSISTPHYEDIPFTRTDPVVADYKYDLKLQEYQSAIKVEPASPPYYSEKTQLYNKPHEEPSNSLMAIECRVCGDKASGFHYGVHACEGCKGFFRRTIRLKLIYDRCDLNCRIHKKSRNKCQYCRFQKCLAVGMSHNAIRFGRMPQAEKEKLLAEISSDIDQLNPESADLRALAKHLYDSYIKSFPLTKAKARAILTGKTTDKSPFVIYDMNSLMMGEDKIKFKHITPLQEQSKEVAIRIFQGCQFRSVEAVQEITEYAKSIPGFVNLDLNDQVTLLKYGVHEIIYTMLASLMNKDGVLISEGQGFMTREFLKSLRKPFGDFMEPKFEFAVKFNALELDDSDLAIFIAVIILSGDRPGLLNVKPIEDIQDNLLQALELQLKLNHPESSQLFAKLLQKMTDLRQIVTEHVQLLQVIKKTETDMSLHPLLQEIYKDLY

For `[O-][Cl+]O`, the Potency entry in [1], in assay [2], in [3], in assay [4], in assay [5] and in [6] was “inactive” each time. The Potency entry in [7], in assay [8], in assay [11], in assay [12], in assay [13] and in assay [14] was “inactive” each time. The result in [9], in assay [10], in assay [15] and in [16] was inactive.
On to `CC/C(=N\OC/C=C/Cl)C1=C(O)CC(C2CCOCC2)CC1=O` (stereo unspecified), for which the Potency result in assay [1], in [2], in [3], in [4], in [6] and in assay [17] was “inactive” throughout. Further, the Potency result in assay [7], in assay [8], in assay [18], in [11], in assay [13] and in assay [14] was “inactive” in each case. In addition, the call in assay [9] and in assay [15] was inactive.
In the case of `O=C(CBr)c1ccccc1`, the Potency result in [1], in [2], in [3], in assay [4], in assay [5] and in assay [6] was “inactive” each time. Also, the Potency result in assay [7], in [18], in assay [11], in assay [12], in [19] and in assay [14] was “inactive” in each case. The outcome in assay [10] and in [20] was inactive.
`CC(C)=CCOc1c2occc2cc2ccc(=O)oc12`: the Potency entry in assay [1], in [3], in assay [4], in [5], in assay [6] and in [8] was “inactive” each time. Further, the Potency entry in [18], in assay [11], in assay [12], in [19], in [13] and in [14] was “inactive” throughout. In addition, the Potency in assay [2] was 3.76 µM (active). Besides, the molecule was classed as inactive in assay [9], in [10], in assay [20] and in assay [15].
Consider `COC(=O)C(C)N(C(=O)Cc1ccccc1)c1c(C)cccc1C` (stereo unspecified), for which the Potency result in assay [1], in assay [2], in [3], in assay [4], in assay [5] and in [6] was “inactive” throughout. The Potency entry in assay [8], in assay [18], in [11] and in assay [14] was “inactive” throughout. The result in [9], in assay [10] and in assay [16] was inactive.
As for `O=C(CBr)OCc1ccccc1`, the Potency result in assay [1], in [2], in [3], in [4], in assay [6] and in assay [17] was “inactive” throughout. Also, the Potency entry in [7], in assay [8], in assay [18], in [11], in assay [12] and in assay [19] was “inactive” each time. Besides, the Potency entry in assay [13] and in assay [14] was “inactive” each time. Also, the call in assay [9], in assay [10], in assay [20], in assay [15] and in [16] was inactive.
On to `C=CC(=O)OCC(C)C`, for which the Potency entry in assay [1], in [2], in [3], in assay [4], in assay [6] and in assay [17] was “inactive” throughout. Besides, the Potency result in assay [7], in assay [8], in assay [18], in [11], in assay [12] and in assay [13] was “inactive” in each case. For the same molecule, the Potency entry in assay [14] is “inactive”. In addition, the molecule was classed as inactive in assay [10], in assay [15] and in [16].
Take `CC(=O)CCC(C)=O`: the Potency entry in [1], in assay [2], in assay [3], in assay [4], in assay [6] and in assay [17] was “inactive” in each case. In addition, the Potency entry in assay [7], in [18], in assay [11], in [13] and in [14] was “inactive” throughout. For the same molecule, the outcome in [9], in [10], in assay [15] and in assay [16] was inactive.
With `CCOP(=S)(OCC)SCSCC`, the Potency entry in assay [1], in assay [2], in [3], in assay [4], in assay [6] and in [17] was “inactive” in each case. The Potency result in [8], in assay [18], in assay [11], in assay [12], in assay [19] and in [13] was “inactive” in each case. For the same molecule, in [14], the Potency entry is “inactive”. Further, the result in assay [9], in [10], in assay [20] and in [15] was inactive.
